Where “and” joins values, the source holds several entries; their conditions need not be identical. Equal entries are not always repeated. Inconclusive results are not listed. Calls of active or inactive are those of the source. Unless noted, the call rests on the fitted dose curve; in most records, active means well fitted curve in the direction sought with a large enough effect; inconclusive means small, poorly fitted or top-dose-only effect, or another doubt; inactive means no such curve, though single readings can be large; an effect the other way counts as inactive or inconclusive.
Columns and labels:
[1] = biological target: Cellular tumor antigen p53 (Homo sapiens) (UniProt P04637); assay: Primary qHTS for small molecule compounds that upregulate eGFP-tagged delta133p53alpha (in N-terminal) cells. (AID 2060322); settings: NCI-H358 eGFP-delta133p53alpha fluorescence, 24 h; activation: active compounds read high;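 further: series mostly up to about 56 µM; 0% = DMSO vehicle and 100% = reference activator; nearly all actives have a fitted effect of over 75% in size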
Summary of the method: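 NCI-H358 cells pre-induced 24 h with 10 ng/ml doxycycline to express N-terminal eGFP-delta133p53alpha, then dosed 24 h at 37C without doxycycline; fixed, Hoechst-stained, GFP intensity by laser scanning cytometry, normalized to DMSO (0%) and 57.5 uM 5-azacytidine (100%).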

[2] = biological target: Cellular tumor antigen p53 (Homo sapiens) (UniProt P04637); assay: Primary qHTS for small molecule compounds that upregulate eGFP-tagged delta133p53alpha (in C-terminal) cells. (AID 2060324);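 further: 0% = DMSO wells and 100% = 57.5 µM 5-azacytidine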
Summary of the method: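 In this qHTS, GFP-tagged delta133p53alpha levels are measured in fixed NCI-H358 cells after 24 h compound exposure at 37 °C. The cells are pre-induced with 100 ng/ml doxycycline, and signal is normalized to DMSO-treated wells as 0%.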

[3] = biological target: Aldehyde dehydrogenase, mitochondrial (Homo sapiens) (UniProt P05091); assay: qHTS for Inhibitors of the Aldehyde Dehydrogenase Family (ALDH2) Validation screens (AID 2061302; active means well fitted inhibition curve with a large enough effect; title and protocol of this record describe different tests;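 further: plate controls were DMSO vehicle for no effect and maximal DPI positive control response for full effect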)
[4] = biological target: Retinaldehyde dehydrogenase 3 (Homo sapiens) (UniProt P47895); assay: qHTS for Inhibitors of the Aldehyde Dehydrogenase Family (ALDH1A3) Validation screen (AID 2061312); further: on the % scale 0 is the no-effect control and ±100 the full control effect; nearly all actives have a fitted effect of over 45% in size
[5] = BET inhibitor-based combinations targeting novel dependencies in MECOM-rearranged (r) AML: SET-2 cell line (AID 2202231); settings: SET-2 AML cells viability, CellTiter-Glo luminescence, 48 h; viability: active compounds read low, series mostly up to about 46 µM;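 further: plate controls were DMSO treated cells for no effect and wells without cells for full effect; nearly all actives have a fitted effect of over 35% in size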
Summary of the method: (§1)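 A 48 hr incubation preceded viability reading by CellTiter-Glo, with 15 min room-temperature development. Dose series had 11 points; normalization used DMSO and empty wells; AUC was computed and mean-centered per line as Z-AUC.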

[6] = BET inhibitor-based combinations targeting novel dependencies in MECOM-rearranged (r) AML: HNT-34 cell line (AID 2202234);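 further: plate controls were vehicle wells for no effect and cell-free wells for full effect; nearly all actives have a fitted effect of over 35% in size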
Summary of the method: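 Each compound is tested in an 11-point concentration series against 500 seeded cells/well for 48 hr. The luminescent viability signal is normalized to DMSO and blank wells, then reduced to AUC and a cell-line-centred Z-AUC.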

[7] = BET inhibitor-based combinations targeting novel dependencies in MECOM-rearranged (r) AML: AML-194 cell line (AID 2202237;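 further: plate controls were vehicle wells for no effect and wells without cells for full effect; nearly all actives have a fitted effect of over 40% in size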)
Summary of the method: as §1

Sequence of Cellular tumor antigen p53 (Homo sapiens) (P04637 whole entry, looked up): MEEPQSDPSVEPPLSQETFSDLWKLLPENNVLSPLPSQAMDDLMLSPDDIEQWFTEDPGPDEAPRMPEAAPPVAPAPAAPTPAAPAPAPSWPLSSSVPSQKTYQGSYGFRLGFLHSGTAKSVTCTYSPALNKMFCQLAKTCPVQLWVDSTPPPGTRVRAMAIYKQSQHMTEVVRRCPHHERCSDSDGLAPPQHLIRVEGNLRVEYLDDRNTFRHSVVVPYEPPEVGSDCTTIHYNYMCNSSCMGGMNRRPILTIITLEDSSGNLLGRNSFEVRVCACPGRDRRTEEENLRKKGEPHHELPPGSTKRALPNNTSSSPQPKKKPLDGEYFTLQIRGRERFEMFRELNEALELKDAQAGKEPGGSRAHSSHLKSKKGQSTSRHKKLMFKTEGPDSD

NC(CCCCCP(=O)(O)O)C(=O)O (stereo not given)
inactive: activation [1] -10.2% | Potency [2] | Potency [3] | Potency [4]

CCCCCN(C)CCC(O)(P(=O)(O)O)P(=O)(O)O
inactive: activation [1] 3.78% and 4.27% | Potency [2] | Potency [3] | Potency [4]

NCCc1c[nH]c2ccc(C(N)=O)cc12
inactive: activation [1] -19.7% | Potency [2] | Potency [3] | Potency [4]

CC(N)[C@H](O)c1ccc(O)c(O)c1 (stereo not given in full)
inactive: activation [1] -12.2% | Potency [2] | Potency [3] | Potency [4]

CCN1C[C@@]2(COC)C3[C@@H](OC)C4[C@@H]1C3([C@@H]1C[C@]3(O)[C@H](OC(=O)c5ccccc5)[C@@H]1[C@]4(OC(C)=O)[C@@H](O)[C@@H]3OC)[C@H](OC)C[C@H]2O
inactive: activation [1] -12.5% | Potency [2] | Potency [3] | Potency [4]

c1ccc(C2CC2)c(OCC2=NCCN2)c1
inactive: activation [1] 9.21% and -4.03% | Potency [2] | Potency [3] | Potency [4]

CNCC(O)c1ccc(O)cc1 (stereo not given)
inactive: activation [1] -9.6% and -1.8% and -6.7% | Potency [2] | Potency [3] | Potency [4] | viability [5] 116% | Potency [6] | Potency [7]

CC(CCc1ccccc1)NC(C)C(O)c1ccc(O)cc1 (stereo not given)
inactive: activation [1] -7.34% and 8.98% | Potency [2] | Potency [3] | Potency [4]

Reference: PubChem BioAssay (NCATS)
